CYP2C9 activ: CYP2C9 (human) activation; activation factor at 5 µM; AID 1024; P11712; 96,000 tested, 1.4% active; recombinant CYP2C9, luciferin-H conversion, luminescence; hits give high values; factor 1 = untreated enzyme, 0 = blocked;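 active means activation factor of 2 or more for CYP2C9 at a 5 µM dose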
Target sequence (P11712 whole entry, looked up): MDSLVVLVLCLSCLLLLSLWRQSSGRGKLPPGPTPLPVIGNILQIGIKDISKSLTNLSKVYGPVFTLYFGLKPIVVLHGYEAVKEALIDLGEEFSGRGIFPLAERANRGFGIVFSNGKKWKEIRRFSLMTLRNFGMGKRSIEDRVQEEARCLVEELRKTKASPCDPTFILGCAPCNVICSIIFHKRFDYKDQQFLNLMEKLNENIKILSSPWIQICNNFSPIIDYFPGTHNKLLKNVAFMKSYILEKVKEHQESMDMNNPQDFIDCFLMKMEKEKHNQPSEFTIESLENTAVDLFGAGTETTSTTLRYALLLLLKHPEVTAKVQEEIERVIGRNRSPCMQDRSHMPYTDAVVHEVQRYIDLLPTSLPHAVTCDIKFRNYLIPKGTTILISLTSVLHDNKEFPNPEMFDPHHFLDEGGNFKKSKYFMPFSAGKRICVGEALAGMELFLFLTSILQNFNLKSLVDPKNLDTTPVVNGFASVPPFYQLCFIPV
CYP2C19 inhib: blocks human cytochrome P450 2C19; P33261; CYP2C19 Supersomes, luciferin-H EGE luminescence, 30 min; inhibition, % at 5 µM; 96,000 tested, 21% active;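 active means CYP2C19 inhibition above a set limit at 5 µM in the primary screen, cut at about 50% in these data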
CYP2C9 inhib: blocks human cytochrome P450 2C9. CYP2C9 Supersomes, luciferin-H conversion, luminescence. AID 777. 96,000 tested, 20% active. inhibition, % at 5 µM. P11712;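 active means blocking of liver enzyme CYP2C9 beyond about 50% at 5 µM, limit read from the data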
CYP2C19 activ: cytochrome P450 2C19 (human) activation | P33261 | AID 1025 | recombinant CYP2C19, luciferin-H EGE luminescence; hits give high values; 0 = fully inhibited enzyme, 1 = untreated enzyme | activation factor at 5 µM | 96,000 tested, under 10 active;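 active means activation factor of at least 2 at 5 µM in the primary screen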
Pyk2 oligo antag: blocks oligomerization of human Pyk2 in cells; Q293 cells, Pyk2 FERM NanoBiT luminescence; hits give low values; 99,000 tested, 0.83% active; z-score (the deposit names both 25 µM and 10 µM); AID 1347419; Q14289;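 active means Z-score of -3 or lower, scaled per plate to the spread of control and sample wells; inactive means z-score above -3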;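 further: negative z-score means lost luminescence so less FERM oligomerization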
Cav3 T inh: blocks human Cav3.2 T-type calcium channel; 100,000 tested, 4% active; B-score at 10 µM; Cav3.2-expressing cells, Fluo-4 calcium fluorescence FDSS; hits give low values; AID 449739; O95180;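 active means single-dose well whose peak fluorescence ratio is a statistical outlier from its plate by either plate-standardised score or position-corrected B-score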
Of the large screens only hits and unclear results are named; the others gave an inactive call. Shown are actives, neighbours in structure and some others; about 27% of the full set was active somewhere.

COc1ccccc1NC(=O)c1ccc2nc(-c3ccccc3)c(-c3ccccc3)nc2c1	none
Clc1ccc(Sc2ccc(/C=N/n3cnnc3)o2)cc1	CYP2C19 inhib 77
CCN1C(=O)N(C)C(N(O)C(=O)NC)C1(C)C (stereo unspecified)	none
Cc1ccccc1Cn1cc(/C=N/n2cnnc2)c2ccccc21	CYP2C19 inhib 91, CYP2C9 inhib 74
COc1ccc(-c2noc(C3CCCN(C(=O)CCc4ccccc4)C3)n2)cc1 (stereo unspecified)	CYP2C9 inhib 70
O=C(NC1CCCc2ccccc21)C1CCCN(S(=O)(=O)c2cnc[nH]2)C1 (stereo unspecified)	CYP2C19 inhib 91.6, CYP2C9 inhib 59.7 (no result: Pyk2 oligo antag)
Clc1ccc(OCCCCSc2ncccn2)cc1	none
CC(C)(C)c1ccc(C2(C)NC(=O)N(CC(=O)Nc3ccc4c(c3)OCO4)C2=O)cc1 (stereo unspecified)	Cav3 T inh -5.55
CC1(C)CC(=O)C2=C(C1)N(Cc1ccco1)C(=O)NC2(C(F)(F)F)C(F)(F)F	none
CC(C)(C)OC(=O)N[C@@H](Cc1ccccc1)c1nnc(SCC(=O)c2ccc(Cl)cc2)o1	CYP2C19 inhib 61, CYP2C9 inhib 61
CCc1ccccc1OCc1nnc(N)s1	none
Cc1ccc(NC(=O)CN(C)c2ccc(S(=O)(=O)N3CCN(C)CC3)cn2)cc1	CYP2C9 inhib 55.6
CN(C)c1ccc(-c2noc(-c3ccccc3O)n2)cc1	none
Cc1c(Cc2ccccc2)c(=O)oc2c(CN(C)C)c(O)c(Cl)cc12	none (no result: CYP2C9 activ, CYP2C19 inhib, CYP2C9 inhib, CYP2C19 activ)
c1ccc([C@H]2CC3C[C@@H](c4ccccc4)N2O3)cc1	none
Cn1c(SCC(=O)Nc2ccc3c(c2)OCCO3)nnc1-c1ccco1	CYP2C19 inhib 52, CYP2C9 inhib 63
CCOc1ccc(S(=O)(=O)NCCCN2CCOCC2)cc1	none
CCOC(=O)c1[nH]c(C)c(C(=O)N2CCN(c3cccc(Cl)c3)CC2)c1C	CYP2C19 inhib 68, CYP2C9 inhib 88
O=S(=O)(c1cccs1)N1CCCc2cccc(O)c21	CYP2C9 activ 2.9, CYP2C19 inhib 66
O=C(C1CCCN(S(=O)(=O)c2cccnc2)C1)N1CCn2c1nc1ccccc12 (stereo unspecified)	none (no result: Pyk2 oligo antag)
COc1ccc(C(=O)/C=C/c2ccccc2C(F)(F)F)cc1	none
CC(=O)[C@H]1[C@@H]2C(=O)N(c3cccc(Cl)c3)C(=O)[C@@H]2[C@H]2c3ccccc3C=CN21	none
COCCCNC(=O)c1ccc(CS(=O)(=O)c2ccc(Br)cc2)o1	none (no result: Pyk2 oligo antag)
Cc1ccc(C)c(NC(=S)NC(NC(=O)Cc2cccc3ccccc23)C(Cl)(Cl)Cl)c1 (stereo unspecified)	none
Cn1c(SCC(=O)Nc2nc3c(s2)CCCC3)nnc1-c1ccccc1	Cav3 T inh -6.05
COc1ccc(S(=O)(=O)Nc2nc3n(n2)C(c2ccc(Cl)cc2)CC(=O)N3)cc1 (stereo unspecified)	none (no result: Cav3 T inh)
COc1cc(Cl)c(C)cc1NC(=O)CSC	CYP2C19 inhib 52
Cc1cccc(CN2C(=O)N/C(=C/c3cc(C)n(-c4cc(C)ccn4)c3C)C2=O)c1	CYP2C9 inhib 61
CO/N=C/c1cc([N+](=O)[O-])ccc1Sc1ccc(C)cc1	CYP2C19 inhib 65, CYP2C9 inhib 64
CCCC1CCc2c(sc(N)c2C(N)=O)C1 (stereo unspecified)	CYP2C19 inhib 67.5, CYP2C9 inhib 68.8
O=C(c1ccccc1C(=O)N1CCN(c2ccccc2F)CC1)N1CCN(c2ccccc2F)CC1	CYP2C19 inhib 69.6, CYP2C9 inhib 89.0, Cav3 T inh -3.86
CCCCn1c(SCC(=O)NCc2ccco2)nc2c(sc3ccccc32)c1=O	CYP2C9 inhib 73.6
CCN(CC)S(=O)(=O)c1ccc(NC2CCCc3ccccc32)nc1 (stereo unspecified)	none (no result: CYP2C9 activ, CYP2C19 inhib, CYP2C9 inhib, CYP2C19 activ)
N#CCCN1CCN(C(CNS(=O)(=O)c2ccc(Cl)cc2)c2ccccc2)CC1 (stereo unspecified)	CYP2C19 inhib 90
COC(=O)c1cccc(NC(=O)CN(c2ccc3c(c2)OCO3)S(C)(=O)=O)c1C	CYP2C19 inhib 90, CYP2C9 inhib 71
CCOc1cc(S(=O)(=O)N(CC)CC)ccc1F	CYP2C9 activ 2.3, CYP2C19 inhib 95
COc1ccccc1NC(=O)N1CCc2[nH]c3ccc(F)cc3c2C1	CYP2C19 inhib 67, Cav3 T inh -4.2
COc1ccc(CCNC(=O)CN2CCCc3ccccc32)cc1OC	CYP2C19 inhib 74.3, CYP2C9 inhib 59.3
COC(=O)[C@@]1(Cc2ccc(OC)cc2)[C@H]2c3cc(C(=O)N(C)C)[nH]c3C[C@H]2CN1C(=O)c1ccccc1	none (no result: CYP2C9 activ, CYP2C19 inhib, CYP2C9 inhib, CYP2C19 activ, Pyk2 oligo antag)
CCCCOC(=O)C1=C(C)Nc2ncnn2C1c1cccc(OC)c1OC (stereo unspecified)	CYP2C19 inhib 82, CYP2C9 inhib 58
Cc1ccccc1NC(=S)NC(NC(=O)COc1ccccc1)C(Cl)(Cl)Cl (stereo unspecified)	CYP2C19 inhib 61, CYP2C9 inhib 72
COCCN(CC(=O)NC1CCCCC1)C(=O)CSc1nc2ccccc2o1	CYP2C19 inhib 92
CCOc1ncccc1C(=O)Nc1ccccc1C(=O)NCc1ccc2c(c1)OCO2	CYP2C9 inhib 75
COc1ccc(NC(C)C(=O)Nc2ccc(C(C)(C)C)cc2)cc1Cl (stereo unspecified)	CYP2C19 inhib 93.8, CYP2C9 inhib 90.1, Cav3 T inh -6.02
O=C1C(=O)N(c2cccc(Cl)c2)C(c2ccccc2[N+](=O)[O-])/C1=C(\O)c1ccccc1 (stereo unspecified)	CYP2C9 inhib 86.4
CCc1ccccc1N(C(=O)Cn1nnc2ccccc21)C(C(=O)NCCOC)c1ccco1 (stereo unspecified)	CYP2C19 inhib 61, CYP2C9 inhib 56
COc1cc(C(=O)N[C@H](C(=O)NC2CCCCCC2)C(C)C)cc(OC)c1OC	none
CCn1c(CC(=O)Nc2ccccc2)nnc1SCC(=O)Nc1ccccc1C(=O)OC	none
CCOC(=O)C1=C(c2ccccc2)NC(=S)NC1C (stereo unspecified)	CYP2C19 inhib 52.5
Cc1nc(Sc2nnnn2-c2ccccc2)c(C#N)c(C)c1C	CYP2C19 inhib 58.9 (no result: Pyk2 oligo antag)
CCN(CC)CCCNC(=O)Cc1c(C(=O)O)n(C)c2ccccc12	none
CC(C)CN(CC(C)C)C(=O)CC(=O)NC(=O)c1ccc(Cl)cc1	none
CCOc1ccc(/C=C(\C#N)C(=O)NCC2CCCO2)cc1OCC (stereo unspecified)	none (no result: CYP2C9 activ, CYP2C19 inhib, CYP2C9 inhib, CYP2C19 activ, Cav3 T inh)
O=C1C(Cl)=C(N2CCN(Cc3ccccc3)CC2)C(=O)N1Cc1ccccc1	CYP2C9 inhib 54.6
COc1ccc(OCC(=O)N2CCN(c3cccc(Cl)c3)CC2)cc1	Cav3 T inh -4.5
CC(=O)c1ccc(N2C(=O)NC3(CCCCC3)C2=O)cc1	none
Cc1cc2ccccc2n2c(SCC(=O)N3CCc4ccccc4C3)nnc12	none (no result: CYP2C9 activ, CYP2C19 inhib, CYP2C9 inhib, CYP2C19 activ)
